About 83,000 compounds went through this panel and 20% of them were active in at least one assay; those are over-represented in the sample as a whole.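 A percent growth of 40 corresponds to 60% growth inhibition; 0 means no net growth; -100 means all cells died. Active threshold: below 10.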 Activity calls are given as the source filed them.
These compounds were tested on PC-3 prostate (assay: NCI-60 one-dose screen, 48 h (100 = growth as untreated, 0 = no growth, -100 = all killed)). Settings: 10 µM unless noted.

`COc1ccc(-c2nc(Nc3cc(C)[nH]n3)c3ccccc3n2)cc1` was tested. Which growth did it give?
Its growth is 57.2% (inactive).

With `COc1ccc(-c2csc(NC(=O)CN3CCN(c4cc5c(cc4F)c(=O)c(C(=O)O)cn5C4CC4)CC3)n2)cc1` as the compound, how does the growth read?
Its growth is 11.2% (inactive).

With `Cc1noc(C)c1-c1cc(O)cc(C(O)c2ccccc2)c1` (stereo not drawn) as the compound, how does the growth read?
The growth was 48.4% (inactive).

Which growth does the source give for `COc1cc(OC)c(/C=C/S(=O)(=O)Cc2ccc(OC)c(N)n2)c(OC)c1` here?
Its growth is 26.8% (inactive).

Which growth does the source give for `Oc1ccc(Nc2nccc(-c3ccc4ccccc4c3)n2)cc1` here?
The growth was 48.6% (inactive).

How did the growth turn out when `Cc1cc(Nc2nc(N3CCNCC3)nc3ccccc23)n[nH]1` was run?
Its growth is 80.8% (inactive).

`CCCCCN(CCCCC)CCC[C@@H](C)[C@H]1CC[C@H]2[C@@H]3[C@H](OCCCN)C[C@@H]4C[C@H](OCCCN)CC[C@]4(C)[C@H]3C[C@H](OCCCN)[C@]12C` was tested. Which growth did it give?
Its growth is 80.5% (inactive).

For `C[C@@H]1CC[C@@H]2[C@@H]1[C@H](OC(=O)/C=C/c1ccccc1)[C@]1(c3ccccc3)C[C@@H](OC(=O)CO)[C@@]2(C)O1`, which growth is on record?
The growth was 80.5% (inactive).

With `COc1ccc(C2CC(=O)Nc3c2c(C)nn3-c2nc3ccccc3[nH]2)cc1` (stereo not drawn) as the compound, how does the growth read?
The growth was 38.7% (inactive).

How did the growth turn out when `O=C(/C=C/c1ccc(B(O)O)cc1)/C=C/c1ccc(B(O)O)cc1` was run?
Its growth is 57.1% (inactive).

`CC[C@H](Nc1cc(C)nc(N)n1)c1nc2cccc(NCc3ccc(C(=O)NO)cc3)c2c(=O)n1-c1ccccc1` was tested. Which growth did it give?
Its growth is 12.4% (inactive).

Which growth does the source give for `Cc1ccc(S(=O)(=O)n2cc(-c3csc(-c4cn(C)c5ncccc45)n3)c3ccccc32)cc1` here?
Its growth is 44.8% (inactive).

`CC/C=C\C[C@H](O)C/C=C1/C(=O)C=C[C@@H]1C/C=C\CCCC(N)=O` was tested. Which growth did it give?
The growth was 19.6% (inactive).

`Cc1cccc(NC(=O)c2sc3nc4c(cc3c2N)C(=O)CCC4)c1` was tested. Which growth did it give?
Its growth is 27.1% (inactive).

How did the growth turn out when `CC(=O)C1=C(O)C=C2Oc3c(C(=O)/C=C/c4ccccc4)c(O)c(C)c(O)c3[C@]2(C)C1=O` was run?
The growth was 24.2% (inactive).

`O=C1NC(=O)C(CC(=O)n2c(-c3ccccc3)nc3ccccc32)C(=O)N1` was tested. Which growth did it give?
Its growth is 100% (inactive).

Which growth does the source give for `Oc1cccc(Nc2nccc(-c3ccc4ccccc4c3)n2)c1` here?
The growth was 28.1% (inactive).

With `COc1c(Cl)cc(Cl)cc1Cl` as the compound, how does the growth read?
The growth was 111% (inactive).

For `CC1(C)OCC2OC3(C(=O)O)OC(C)(C)OC3C2O1` (stereo not drawn), which growth is on record?
The growth was 106% (inactive).

Which growth does the source give for `O=C(NC(Cc1ccccc1)C(=O)CCl)OCc1ccccc1` (stereo not drawn) here?
The growth was 67.5% (inactive).

`O=C(N/N=C/c1ccc(O)cc1O)c1cccnc1` was tested. Which growth did it give?
The growth was 53.2% (inactive).

With `O=c1c2cccc3c(NC4CCCCC4)ccc(c32)c2nc3ccccc3n12` as the compound, how does the growth read?
Its growth is 80% (inactive).

`O=C1Nc2ccccc2/C1=C/C(=N/c1nnc(-c2ccccc2)s1)c1ccccc1` was tested. Which growth did it give?
The growth was 78.4% (inactive).

— PubChem BioAssay (NCI)
